Inconclusive results are not listed. Calls of active or inactive are those of the source. The calls were made as follows: active = hit-call score of the fitted dose curve at least 0.9, where 1 is the maximum; inconclusive = response in the unintended direction; inactive = score below 0.9. Peptide text beside a SMILES is read from it.

Assay [1] has as its target Estrogen receptor (Homo sapiens) (UniProt P03372). Briefly: OT_ER_ERaERa_1440: Odyssey Thera (OT) 24-hour HEK293T Protein-Complementation Assay for Estrogen Receptor-alpha/-alpha Homodimer (AID 2283349).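 Also: hits raise fluorescence above DMSO for agonists and antagonists alike.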 In a few lines:
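Readout is the rise in mean fluorescence from reporter fragment complementation when ERα LBD (aa 310-547) units dimerize in HEK293T cells. Measured 24 h after dosing and analysed as increase over DMSO control.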

Assay [2] has the same target. Briefly: OT_ER_ERaERa_0480: Odyssey Thera (OT) 8-hour HEK293T Protein-Complementation Assay for Estrogen Receptor-alpha/-alpha Homodimer (AID 2283351).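 Also: rise in fluorescence from reassembled reporter fragments on ERα LBD homodimer in nucleus or whole cell.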 In a few lines:
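The readout is complementation of fragments fused to the human ER alpha ligand-binding domain (aa 310-547), stably expressed in HEK293T cells. After 8 h of exposure, the increase in nuclear/cytoplasmic fluorescence was measured by laser scanning cytometry and fitted relative to DMSO.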

The target of assay [3] is T1, Estrogen receptor (Homo sapiens) + Estrogen receptor beta (Homo sapiens) (UniProt P03372+Q92731). Briefly: OT_ER_ERaERb_0480: Odyssey Thera (OT) 8-hour HEK293T Protein-Complementation Assay for Estrogen Receptor-alpha/-beta Heterodimer (AID 2283352). In short, it runs like this:
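Human HEK293T cells were treated for 8 hours and receptor heterodimerisation was detected through reconstitution of a fluorescent reporter split between ER-alpha and ER-beta ligand-binding domains. Activity was analysed as gain of signal against DMSO.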

For assay [4], the target named is Androgen Receptor/SRC-1 Co-activator, AR (gene 367) (UniProt P10275). Briefly: OT_AR_ARSRC1_0960: Odyssey Thera (OT) 16-hour HEK293T Protein-Complementation Assay for Androgen Receptor/SRC-1 Co-activator (AID 2283353).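 Also: actives raise the signal above DMSO so potency reflects increased AR and SRC-1 complex.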 In short, it runs like this:
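HEK293T cells stably expressing AR and SRC-1 fused to Venus YFP fragments, imaged 16 h after dosing. Nuclear/cytoplasmic fluorescence ratio at 488 nm from at least 400 cells per image; gain of signal relative to DMSO.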

The target of assay [5] is T1, Estrogen receptor (Homo sapiens) + Estrogen receptor beta (Homo sapiens). The assay is described as follows: OT_ER_ERaERb_1440: Odyssey Thera (OT) 24-hour HEK293T Protein-Complementation Assay for Estrogen Receptor-alpha/-beta Homodimer (AID 2283356).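 Also: heteromer of ER alpha and ER beta binding domains; hits raise reporter fluorescence and both agonists and antagonists give an increase.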 In a few lines:
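24 h exposure; HEK293T PCA cells with ERα/ERβ LBD fragments; signal rise in nuclear or whole-cell fluorescence over vehicle.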

Assay [6] concerns the target Estrogen receptor beta (Homo sapiens) (UniProt Q92731). The assay is described as follows: OT_ER_ERbERb_0480: Odyssey Thera (OT) 8-hour HEK293T Protein-Complementation Assay for Estrogen Receptor-beta/-beta Homodimer (AID 2283357).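 Also: active means signal gain over DMSO baseline.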 In short, it runs like this:
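Readout: increase in mean fluorescence intensity (nucleus for agonists; nucleus plus cytoplasm for antagonists) relative to DMSO, from a reporter-fragment complementation of human ER-beta LBD homodimer in HEK293T cells dosed 8 hours.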

For assay [7], the target named is Androgen Receptor/SRC-1 Co-activator, AR (gene 367) (UniProt P10275). Briefly: OT_AR_ARSRC1_0480: Odyssey Thera (OT) 8-hour HEK293T Protein-Complementation Assay for Androgen Receptor/SRC-1 Co-activator (AID 2283354).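 Also: hits raise the complementation signal above DMSO so AC50 marks enhancers.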 In short, it runs like this:
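HEK293T cells stably expressing AR and SRC-1 fused to split Venus YFP fragments via (Gly4Ser)2 linkers were read 8 h after compound dosing. Complementation was imaged at 488 and 635nm, and nuclear/cytoplasmic fluorescence ratio (488nm) was taken over ≥400 cells; gain-of-signal versus DMSO.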

The target of assay [8] is human Peroxisome Proliferator-activated Receptor alpha (PPARa), PPARA (gene 5465) (UniProt Q07869). Briefly: NVS_NR_hPPARa: NovaScreen (NVS) Nuclear Receptor Binding Assay for human Peroxisome Proliferator-activated Receptor alpha (PPARa) (AID 2283359).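 Also: activity means loss of TR-FRET signal versus DMSO baseline.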 In a few lines:
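Cell-free binding assay with extracted human protein, read by TR-FRET 1 h after chemical dosing. Loss of signal relative to DMSO baseline indicates binding. Primary screen used duplicate single concentration (25 uM); actives followed up in concentration series.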

Chain of Estrogen receptor beta (Homo sapiens) (Q92731 whole entry, looked up, the tested form may be a part): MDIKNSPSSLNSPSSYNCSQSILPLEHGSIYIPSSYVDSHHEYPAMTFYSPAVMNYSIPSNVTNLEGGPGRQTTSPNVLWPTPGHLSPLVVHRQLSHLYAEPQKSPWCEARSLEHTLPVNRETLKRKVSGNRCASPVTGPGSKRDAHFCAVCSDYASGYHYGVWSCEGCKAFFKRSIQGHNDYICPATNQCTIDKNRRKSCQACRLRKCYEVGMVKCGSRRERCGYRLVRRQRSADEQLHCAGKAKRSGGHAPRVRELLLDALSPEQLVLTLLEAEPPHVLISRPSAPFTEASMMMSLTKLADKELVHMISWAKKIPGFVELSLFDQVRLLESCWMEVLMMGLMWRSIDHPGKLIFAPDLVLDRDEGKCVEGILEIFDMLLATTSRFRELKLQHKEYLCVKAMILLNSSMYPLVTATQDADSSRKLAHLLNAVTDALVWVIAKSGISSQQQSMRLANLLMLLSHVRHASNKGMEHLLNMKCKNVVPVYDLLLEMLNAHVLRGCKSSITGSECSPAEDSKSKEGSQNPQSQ
T1 sequence (P03372 whole entry, looked up, the tested form may be a part): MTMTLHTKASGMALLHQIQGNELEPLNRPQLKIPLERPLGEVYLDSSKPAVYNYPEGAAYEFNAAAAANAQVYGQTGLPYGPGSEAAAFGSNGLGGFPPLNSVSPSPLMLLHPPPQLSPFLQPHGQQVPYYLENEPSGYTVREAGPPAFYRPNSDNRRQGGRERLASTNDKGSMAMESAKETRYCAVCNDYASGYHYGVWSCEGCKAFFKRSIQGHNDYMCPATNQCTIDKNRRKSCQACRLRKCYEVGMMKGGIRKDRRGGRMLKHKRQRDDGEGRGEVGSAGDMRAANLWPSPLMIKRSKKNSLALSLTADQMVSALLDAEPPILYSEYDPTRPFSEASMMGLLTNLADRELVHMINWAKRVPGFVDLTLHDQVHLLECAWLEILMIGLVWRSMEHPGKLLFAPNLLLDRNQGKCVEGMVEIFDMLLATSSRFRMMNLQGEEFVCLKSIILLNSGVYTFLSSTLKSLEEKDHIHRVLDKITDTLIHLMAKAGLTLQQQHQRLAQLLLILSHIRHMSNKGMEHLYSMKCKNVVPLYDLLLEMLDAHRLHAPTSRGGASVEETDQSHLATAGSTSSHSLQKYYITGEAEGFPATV
T1 sequence (Q92731 whole entry, looked up, the tested form may be a part): as the sequence (Q92731 whole entry, looked up, the tested form may be a part) above
Chain of Estrogen receptor (Homo sapiens) (P03372 whole entry, looked up, the tested form may be a part): as the sequence (P03372 whole entry, looked up, the tested form may be a part) above
Chain of Androgen Receptor/SRC-1 Co-activator, AR (gene 367) (P10275 whole entry, looked up, the tested form may be a part): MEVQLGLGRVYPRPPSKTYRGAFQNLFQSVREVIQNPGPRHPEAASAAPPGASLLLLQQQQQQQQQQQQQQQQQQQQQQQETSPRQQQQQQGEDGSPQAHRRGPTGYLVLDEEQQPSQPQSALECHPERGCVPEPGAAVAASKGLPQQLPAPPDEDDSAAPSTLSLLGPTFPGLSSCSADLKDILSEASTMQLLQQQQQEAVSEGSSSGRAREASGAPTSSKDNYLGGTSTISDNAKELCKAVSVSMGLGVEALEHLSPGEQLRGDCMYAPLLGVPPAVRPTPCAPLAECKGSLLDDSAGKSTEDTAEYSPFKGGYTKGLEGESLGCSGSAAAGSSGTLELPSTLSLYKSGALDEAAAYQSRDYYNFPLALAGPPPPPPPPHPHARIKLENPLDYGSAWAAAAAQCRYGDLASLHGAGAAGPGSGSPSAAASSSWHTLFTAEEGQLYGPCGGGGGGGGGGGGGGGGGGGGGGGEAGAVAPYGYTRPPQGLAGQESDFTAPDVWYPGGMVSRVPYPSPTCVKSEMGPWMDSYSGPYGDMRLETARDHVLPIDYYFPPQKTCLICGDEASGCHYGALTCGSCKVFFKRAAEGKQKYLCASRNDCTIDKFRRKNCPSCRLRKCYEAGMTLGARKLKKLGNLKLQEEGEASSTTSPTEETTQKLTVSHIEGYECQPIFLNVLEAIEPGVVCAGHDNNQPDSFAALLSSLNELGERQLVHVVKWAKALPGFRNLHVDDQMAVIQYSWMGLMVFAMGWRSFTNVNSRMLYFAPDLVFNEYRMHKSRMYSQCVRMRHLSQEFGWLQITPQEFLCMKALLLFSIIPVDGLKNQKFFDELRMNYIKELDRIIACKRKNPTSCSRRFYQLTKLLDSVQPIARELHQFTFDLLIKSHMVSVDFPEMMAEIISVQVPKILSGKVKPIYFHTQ
Chain of human Peroxisome Proliferator-activated Receptor alpha (PPARa), PPARA (gene 5465) (Q07869 whole entry, looked up): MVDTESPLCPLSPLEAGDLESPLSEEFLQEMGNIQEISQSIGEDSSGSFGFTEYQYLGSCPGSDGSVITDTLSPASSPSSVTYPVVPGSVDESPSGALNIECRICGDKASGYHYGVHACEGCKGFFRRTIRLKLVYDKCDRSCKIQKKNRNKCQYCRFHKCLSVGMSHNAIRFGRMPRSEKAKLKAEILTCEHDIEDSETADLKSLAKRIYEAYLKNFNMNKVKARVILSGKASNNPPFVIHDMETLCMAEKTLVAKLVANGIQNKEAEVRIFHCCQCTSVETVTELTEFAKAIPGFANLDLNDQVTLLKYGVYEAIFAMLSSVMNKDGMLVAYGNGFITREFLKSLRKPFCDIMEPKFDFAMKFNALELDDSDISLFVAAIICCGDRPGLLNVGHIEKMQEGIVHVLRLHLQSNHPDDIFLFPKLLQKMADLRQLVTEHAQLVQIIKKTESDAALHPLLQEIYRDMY

In the case of `CC1=CC=C(C(C)C)CC1`, the AC50 in assay [1] was 31.5 µM (active). Besides, the call in assay [2] was inactive.
For `Cc1c(C(=O)c2c[nH]n(C)c2=O)ccc(S(C)(=O)=O)c1C1=NOCC1`, the compound was classed as inactive in assay [1], in assay [2], in assay [3], in assay [4], in assay [5] and in assay [6].
For `COC(=O)c1ccccc1C`, the compound was called inactive in assay [1], in assay [2], in assay [3] and in assay [5].
With `N#Cc1ccc(C(c2ccc(C#N)cc2)n2cncn2)cc1`, the compound was called inactive in assay [1], in assay [2], in assay [3], in assay [4], in assay [7] and in assay [5]. The call in assay [6] was inactive.
Turning to `Fc1ccc(Br)cc1`, the call in assay [1] and in assay [2] was inactive.
As for `CC(C)(c1ccccc1)c1ccc(Nc2ccc(C(C)(C)c3ccccc3)cc2)cc1`, the call in assay [1] and in assay [2] was inactive.
In the case of `CC(C)=CCCC(C)=CC#N`, the outcome in assay [1] and in assay [2] was inactive.
On to `C=C(C)C1CC=C(C)CC1` (stereo not drawn), for which the outcome in assay [1] and in assay [2] was inactive.
On to `CC(=O)OCc1ccccc1`, for which the call in assay [1], in assay [2], in assay [3], in assay [4], in assay [7] and in assay [5] was inactive. For the same compound, in assay [6], the result was inactive.
Take `COc1ccc(C(=O)c2ccccc2)c(O)c1`: the AC50 is 66.7 µM (active) in assay [1]; 58.4 µM (active) in assay [2]; 31 µM (active) in assay [3]; 58.7 µM (active) in assay [5]; 50 µM (active) in assay [6]. The call in assay [4] and in assay [7] was inactive.
As for `CCc1occc(=O)c1O`, the outcome in assay [1] and in assay [2] was inactive.
Take `Cc1cc(C)n(CO)n1`: the result in assay [1] and in assay [2] was inactive.
Turning to `CC(=O)c1ccccc1O`, the result in assay [1] and in assay [2] was inactive.
For the compound `CCCCCCCCCCCCCC(=O)OC(C)C`, the compound was classed as inactive in assay [1], in assay [2], in assay [3], in assay [4], in assay [7] and in assay [5].
`CCCCOCCOC(=O)COc1ccc(Cl)cc1Cl`: the outcome in assay [1], in assay [2], in assay [3] and in assay [5] was inactive.
Consider `O=C(OCCc1ccccc1)c1ccccc1`, for which the result in assay [1] and in assay [2] was inactive.
For `Oc1ccc(-c2ccccc2)c(Cl)c1`, the outcome in assay [1], in assay [6] and in assay [8] was inactive. Also, the AC50 in assay [2] is 12.2 µM (active); in assay [3] it was 12.2 µM (active); in assay [4] it was 40 µM (active); in assay [7], 31.5 µM (active); in assay [5], 15.9 µM (active).
Regarding `CC12CCC(CC1)C(C)(C)O2`, the result in assay [1] and in assay [2] was inactive.
On to `O=C(Oc1ccccc1)c1ccccc1O`, for which the compound was called inactive in assay [1] and in assay [2].
Regarding `COc1cc(O)c(C(=O)c2ccccc2)cc1S(=O)(=O)O`, the compound was classed as inactive in assay [1], in assay [2], in assay [3], in assay [4], in assay [7] and in assay [5]. The call in assay [6] was inactive.
For `Cc1ccc([N+](=O)[O-])cc1N`, the outcome in assay [1], in assay [2], in assay [3] and in assay [5] was inactive.
Regarding `CCCCCCCO`, the compound was classed as inactive in assay [1], in assay [2], in assay [3], in assay [5] and in assay [6].
As to `O=C(OCc1ccccc1)c1ccc(O)cc1`, the AC50 in assay [1] is 37.3 µM (active); in assay [2], 18.9 µM (active); in assay [3] it was 4.92 µM (active); in assay [5], 33.6 µM (active); in assay [6], 3.98 µM (active).
Take `CC(C)(C)N`: the call in assay [1] and in assay [2] was inactive.
In the case of `O=C(O)CC(C(=O)O)S(=O)(=O)O` (stereo not drawn), the compound was classed as inactive in assay [1] and in assay [2].
Take `CCC[Si](OC)(OC)OC`: the call in assay [1], in assay [2], in assay [3], in assay [4], in assay [7] and in assay [5] was inactive. Moreover, in assay [6], the result was inactive.
Consider `CC(CCC(=O)O)(c1ccc(O)cc1)c1ccc(O)cc1`, for which the AC50 in assay [1] was 55.5 µM (active); in assay [3], 39.1 µM (active); in assay [5], 60.1 µM (active); in assay [6] it was 31.8 µM (active). Also, in assay [2], the outcome was inactive.
As for `COC(=O)[C@H](Cc1ccccc1)NC(=O)[C@@H](N)CC(=O)O` (H-Asp-Phe-OMe), the result in assay [1] and in assay [2] was inactive.
Regarding `CCCCCCOc1ccc(N)cc1`, the AC50 in assay [1] was 23.9 µM (active). Further, the outcome in assay [2] was inactive.
As for `CCC(C)(O)CCCC(C)C` (stereo not drawn), the result in assay [1] and in assay [2] was inactive.
As for `CC(=O)OC1CCCCC1C(C)(C)C` (stereo not drawn), the outcome in assay [1], in assay [2], in assay [3], in assay [4], in assay [7] and in assay [5] was inactive. The result in assay [6] was inactive.
Regarding `CC(C)(C)NC(=O)[C@H]1CC[C@H]2[C@@H]3CC[C@H]4NC(=O)C=C[C@]4(C)[C@H]3CC[C@]12C`, the concentration at half-maximal activity (AC50) in assay [1] is 75 µM (active). Also, the result in assay [2] was inactive.

Values taken from PubChem BioAssay (EPA / NIEHS).
